Pf Dd2 growth: qHTS Primary assay for Inhibitors of Plasmodium falciparum Dd2 growth in vitro; AID 1347417, 2020; 120,000 tested, 4.3% active; P. falciparum Dd2 growth, SYBR Green, 72 h; Potency, µM (titrated, usually from 28.9 µM), most hits filed as inhibitors; active = well fitted inhibition curve with a large enough effect; note: nearly all actives have a fitted effect of over 65% in size
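Readout: SYBR Green fluorescence, 485 nm excitation, 535 nm emission, after ~16 h lysis at 37C. Before that, Dd2-infected red cells (2.5% hematocrit) grew 72 h with compound, 29 uM top final concentration.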
Large screens that a line does not name were inactive. Many of the other results were omitted from the sample, so hits are more common in it than they were.

CN1Cc2ncnc(NCc3cccnc3)c2CN(c2ccccc2)C1=O	none
CCc1ccc(N2CC(c3noc(-c4cccc(OC)c4OC)n3)CC2=O)cc1 (stereo not given)	none
CCn1cc(S(=O)(=O)c2cccc(C)c2)c(=O)c2cc(F)c(N3CCN(c4ccccc4)CC3)cc21	none
COc1ccc(OC)c(CN2CCC3(CC2)OC(=O)N(Cc2ccccc2C#N)C3(C)c2ccccc2)c1 (stereo not given)	none
CN1C(=O)Cc2ccccc2C1C(=O)NCc1ccccc1 (stereo not given)	none
CCNC(=O)N(C1CC1)C1CCOC2(CCN(C(=O)c3nn(C)c4ccccc34)CC2)C1 (stereo not given)	none
CCOc1ccc(-n2nc3ccc(NC(=O)c4ccc(-c5cccc(Cl)c5)o4)cc3n2)cc1	Pf Dd2 growth 2.8µM
COc1ccc(-c2noc([C@@H]3CCCN3C(=O)COc3cccc(C)c3)n2)cc1OC	none
O=C(O)c1cc2c(s1)CCN(C(=O)c1ccc(F)cc1)C2	none
OCCc1cc(CC2(N(CC3CC3)CC3CC3)COC2)no1	none
c1cncc(Nc2cc3c(cn2)CN(Cc2cccs2)CCN3)c1	none
OC(c1nc(Nc2ccc(Cl)cc2)n[nH]1)C1CC1 (stereo not given)	none
COc1ccc(N2CCN(C(CNC(=O)C(=O)NCc3cccnc3)c3cccnc3)CC2)cc1 (stereo not given)	none
COc1ccc(OC)c(NC(=O)C(C)n2c(=O)c(-c3ccccc3NC(C)=O)nc3ccccc32)c1 (stereo not given)	Pf Dd2 growth 11µM
CC(C)c1noc(-c2cn(C3CCN(C(=O)c4nccc5ccccc45)C3)nn2)n1 (stereo not given)	none
Cc1cc(C)c(CNC(=O)c2nc(-c3cnn(C)c3)cc3c2ccn3C)c(=O)[nH]1	none
CN1CC(c2ccccc2)CC2(CCN(C(=O)CCCn3ccnc3)CC2)C1 (stereo not given)	Pf Dd2 growth 13µM
CC1CCC2(CC1)NC(=O)N(CC(=O)Nc1ccc3c(c1)OCO3)C2=O (stereo not given)	none
O=C(NCC(c1cccnc1)N1CCN(Cc2ccccc2)CC1)C(=O)Nc1ccc(Cl)cc1 (stereo not given)	Pf Dd2 growth 14µM
CCOc1ccc(C2c3[nH]c4ccccc4c3CCN2C(=O)CCC2CCCC2)cc1 (stereo not given)	none
Cc1[nH]cnc1CN1CCNc2cc(-c3ccccc3)ncc2C1	none
COc1ccc(-c2cc(N3CCC(NC(=O)c4cc(F)ccc4Cl)C3)n[nH]2)cc1 (stereo not given)	none
CC1(C)[C@H](Cc2cc(CCO)on2)C[C@@H]1NCc1ccco1	none
COc1cc(CNC(C)Cn2nc(C)cc2C)ccc1OCCN1CCCC1 (stereo not given)	Pf Dd2 growth 3.5µM
CC(C)C[C@@H](NC(=O)C1=C[C@@H](NC(=O)c2cccnc2)[C@@H](O)[C@H](O)C1)C(N)=O	none
CCc1nc2ccc(C(=O)N3CCN(c4ccccc4F)CC3)cc2nc1CC	Pf Dd2 growth 2.8µM
CC1=C[C@@H](CN(C)CCc2ccccn2)[C@H](C(C)C)C[C@H]1Cc1nnc(-c2ccccc2)o1	Pf Dd2 growth 2.24µM
COc1ccc(NC(=O)NC[C@H]2O[C@@H]3C[C@@H](CC(=O)N4CCOCC4)O[C@@H]3[C@@H]2O)cc1	none
O=C(Cc1ccccc1)NC1CCN(c2cc(-c3ccccc3)[nH]n2)CC1	none
CCOc1ccc(C(=O)Nc2ccc(S(=O)(=O)N(Cc3ccccc3)c3ccccc3)cc2)cc1	Pf Dd2 growth 10µM
O=C(CCCc1ccccc1)N1CCC(c2noc(-c3cnccn3)n2)C1 (stereo not given)	none
CC(=O)c1ccc(NC(=O)CCSc2nc(-c3ccco3)cc(C(F)(F)F)n2)cc1	none
CCc1ccc(Oc2c(C(F)(F)F)oc3c(CN4CCN(C)CC4)c(O)ccc3c2=O)cc1	Pf Dd2 growth 0.28µM
CCc1nc2ccc(C(=O)N3CCN(c4ccccc4)CC3)cc2nc1CC	Pf Dd2 growth 6.3µM
CC(C)(C)OC(=O)N1CCC(c2c(C(=O)N3CCN(c4ncccn4)CC3)cnn2-c2ccccc2)CC1	none
COc1ccc(C(=O)N2CCC3(CC2)NC(=O)N(Cc2ccccc2)C3=O)c(OC)c1	none
CCN(CC)C(=O)[C@@H]1C[C@H](N)CN1C(=O)c1ccc2c(c1)OCC(=O)N2	none
O=[N+]([O-])c1ccc(O)c(-c2ccnc3cc(-c4ccccc4)nn23)c1	Pf Dd2 growth 10µM
CCc1ccc(OCCCn2c(-c3ccc(Cl)cc3)nc3ccccc3c2=O)cc1	none
CCSc1ncc(Cl)c(C(=O)N2CCN(c3ccccc3OC)CC2)n1	none
COc1cccc(CCC(=O)N2CC(c3nnc(-c4ccncc4)o3)C3(CCOCC3)C2)c1 (stereo not given)	none
O=C(NCCc1ccccc1)c1cnc2n1CCN(CCc1ccccc1)CC2	none
Cc1nc2cccnc2n1CC1CCCN(C(=O)Nc2cccc(Cl)c2)C1 (stereo not given)	none
NC(=O)[C@@H](Cc1c[nH]c2ccccc12)NC(=O)[C@@H]1C[C@@H](NS(=O)(=O)c2cccs2)CCN1C(=O)[C@@H](O)[C@H](O)C(=O)O	none
CNC(C)c1ccncc1 (stereo not given)	none
COc1ccc(-c2c3c(nc4sc(C(=O)Nc5ccc(F)cc5)c(N)c24)CC(C)(C)CC3=O)cc1	Pf Dd2 growth 0.56µM
COc1cccc(N2C(=O)NC(=NC3CCCCC3)C23CCN([S+](=O)([O-])c2cccc(C(F)(F)F)c2)CC3)c1	none
COc1ccc(-c2nc(CSCC(=O)N3CCN(c4ccc(OC)cc4)CC3)c(C)o2)cc1	none
Cc1ccccc1OCc1nc(C2CN(C(=O)Cc3ccsc3)C2)no1	none
COCCOCc1nc(C2CCN(C(=O)c3cc(C)n(C)n3)C2)no1 (stereo not given)	none
CNS(=O)(=O)c1ccc(CN2CC3(CCNCC3)CC2C(=O)O)cc1 (stereo not given)	none
Cc1cc(C(=O)N2CCc3nnc([C@@H]4C[C@@H](O)CN4C(C)C)n3CC2)nn1C	none
CN(C)C(=O)C1CCc2nnc(C(C)(C)C)n21 (stereo not given)	none
CCc1ccc2c(c1)NC(c1cccs1)=NC(c1ccc(F)cc1)=N2	none
CN(C)c1ccc(CN2CCNc3cc(Nc4ccccc4)ncc3C2)cc1	Pf Dd2 growth 5.6µM
O=C1CCCCCN1CCC(=O)N1CCCC(Nc2ccc(F)cc2)C1 (stereo not given)	none
Cc1ccn2c(Nc3ccccc3C)c(-c3ccc(N4CCOCC4)cc3)nc2c1	Pf Dd2 growth 6.3µM
Oc1ccccc1CN1CCNc2cc(Nc3ccccc3)ncc2C1	Pf Dd2 growth 5µM
CCN1c2cc(C(=O)NCc3ccc(C)c(C)c3)ccc2C(=O)N2CCCCCC21 (stereo not given)	none
COc1ccc(OCc2nc(C(=O)N3CCCC(C(C)(C)O)C3)co2)cc1 (stereo not given)	none
CCCCCN1C(C(=O)c2ccccc2)=C(NC(=O)c2ccc(OC)c(OC)c2)c2ccccc2S1(=O)=O	none
CN1CCC(N2CCC(CN(Cc3ccncc3)C(=O)c3cnc[nH]3)CC2)CC1	none
COc1ccc(C(=O)N2CCCC(c3nc(-c4cccnc4)no3)CCNC(=O)CC2)c(OC)c1 (stereo not given)	none
CCc1nncn1C1CCN(C(=O)c2cc(F)ccc2Cl)CC1	none
COC1CN(c2cccc(F)c2)C12CCN(C(=O)c1ccncc1)CC2 (stereo not given)	none
Cc1cc2nc(CO[C@H]3CN(C)C[C@H]3F)[nH]c2cc1C	none
